From PubChem BioAssay
15-hLO-2 inh: blocks human 15-lipoxygenase 2 activity; O15296; purified 15hLO-2, xylenol orange hydroperoxide absorbance; Potency, µM (titrated, usually from 57.1 µM), for the others: top-dose activity change, negative = inhibition, actives largely listed as inhibitors; actives 0.56% (n = 110,000); AID 881; further: potency means the concentration at half of the fitted maximal effect; nearly all actives have a fitted effect of over 60% in size
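Enzyme 50 nM, AA 45 uM, 25 mM Hepes pH 7.5 + 0.01% Triton X-100; cpd preinc 15 min RT, rxn 90 min RT; stop/detect with 200 uM XO + 300 uM Fe(II) in 50 mM H2SO4, 30 min; A573/A405.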
IMPase inh: IMPase inhibition in cells; 120,000 tested, under 10 active; P97697; CHO-M1 cells, IP1 accumulation, HTRF TR-FRET ratio; inhibition (IP1 accumulation), % at 46.1 µM; AID 901; active means well fitted curve in the direction sought with a large enough effect in the signal ratio, not every such curve was filed as active; inconclusive means small, poorly fitted or top-dose-only effect, or a change in a side signal; inactive means no such curve, though single readings can be large or run the other way; the % refers to the signal ratio;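 further: cells stimulated with carbachol in lithium chloride buffer; plate controls were DMSO basal wells for no effect and reference inhibitor wells for full effect; higher means more IMPase inhibition seen as more IP1 and lower FRET ratio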
Target sequence (P97697 whole entry, looked up): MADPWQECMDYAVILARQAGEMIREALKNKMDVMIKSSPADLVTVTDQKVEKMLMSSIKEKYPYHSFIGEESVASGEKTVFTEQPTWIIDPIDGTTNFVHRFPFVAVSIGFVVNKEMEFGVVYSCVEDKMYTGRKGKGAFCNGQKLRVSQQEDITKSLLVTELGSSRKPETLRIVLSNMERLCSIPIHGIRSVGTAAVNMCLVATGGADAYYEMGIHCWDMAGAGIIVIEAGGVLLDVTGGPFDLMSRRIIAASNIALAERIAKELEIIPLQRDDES
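CHO-M1, 2000 cells/well, cultured 16–30 h; cpd up to 46 uM; carbachol (50 uM solution, stimulation buffer w/ 50 mM LiCl, pH 7.4), 30 min 37C; IP-One TR-FRET, 10 min RT; Ex 320/Em 665, 620; Hill-fit AC50.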
IMPase Li cell: cell-permeable IMPase inhibitors with lithium potentiation; Potency, µM (highest dose often 59.4 µM), inactives show at the top dose activity, negative = IMPase inhibition, hits mostly inhibitors; actives 0.35% (n = 210,000); CHO-M1 cells, IP1 TR-FRET (IP-One), carbachol + lithium;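 further: IP1 builds up when IMPase is blocked and the TR-FRET signal falls; potency means the concentration at half of the fitted maximal effect; plate controls were basal vehicle for no effect and high inhibitor control for full effect; nearly all actives have a fitted effect of over 50% in size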
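Concentration–response in CHO-M1 cells, lithium-potentiated; 30 min at 37C. IP1 detected by competitive TR-FRET after 10 min lysis at RT. Hill-fitted AC50.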
ALOX12 inhib: inhibitors of human 12-lipoxygenase (ALOX12) | purified 12-hLO, xylenol orange hydroperoxide absorbance | P18054 | actives 0.12% (n = 150,000) | Potency, µM (top dose mostly 57.1 µM), inactives show at the highest dose activity change, negative = inhibition, actives largely listed as inhibitors; further: potency means the concentration at half of the fitted maximal effect; nearly all actives have a fitted effect of over 55% in size
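150 nM 12hLO, 25 mM Hepes pH 7.0 + 0.01% Triton X-100; cpd preinc 15 min RT; 40 uM arachidonic acid, 30 min RT; Fe-XO 30 min; A573/A405 ratio as read-out.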
The depositor's hits bear a star; ? = inconclusive; · = not tested or not shown; [ ] = remark or other dose. Shown is part of a subset that was picked to be rich in hits. Unless noted, the call rests on the fitted dose curve; in most records, active means well fitted curve in the direction sought with a large enough effect; inconclusive means small, poorly fitted or top-dose-only effect, or another doubt; inactive means no such curve, though single readings can be large; an effect the other way counts as inactive or inconclusive. Unless noted, on the % scale 0 is the no-effect control and ±100 the full control effect.

SMILES	15-hLO-2 inh	IMPase inh	IMPase Li cell	ALOX12 inhib
Nc1nc2c(c(=O)[nH]1)N=C(CNc1ccc(C(=O)NC(CCC(=O)O)C(=O)O)cc1)CN2 (centres undefined)	-6%	8	15%	-5%
Cc1nn(CCc2nn[nH]n2)c2nc(C(F)(F)F)cc(C(F)(F)F)c12	-1%	4	-8%[38.3 µM]	1%
Cc1nc2cnc(N3CCN(C)CC3)nc2n(-c2ccccc2)c1=O	-5%	·	15%	·
CC(C)(C)C1CCc2c(sc(NC(=O)c3ccco3)c2C(N)=O)C1 (centres undefined)	·	?	5.6µM*	3%
COc1ccc(OC)c(C2CC(=O)N3CN(c4cccc(Cl)c4C)CSC3=C2C#N)c1 (centres undefined)	10µM*	-6	-13%[38.3 µM]	?
COc1ccc(-n2c(=S)[nH]c3cc(C(=O)NCc4ccco4)ccc3c2=O)cc1OC	-14%	0	-17%[38.3 µM]	-3%
COc1cc(/C=C2/C(=O)NN(c3ccc(Cl)cc3)C2=O)ccc1OC(=O)c1ccco1	·	·	0%	?
COc1ccc(-c2nn3c(-c4ccccc4C)nnc3c3ccccc23)cc1	·	-2	·	·
COC(=O)c1cc(Br)c(=O)n(-c2nccs2)c1	6%	?	10µM*	-3%
OCCN(C=NC1=NN(c2cccc(C(F)(F)F)c2)CC1)CCO	25µM*	13	17%[38.3 µM]	-30%
Cc1ccccc1Nc1oc(-c2ccccc2)nc1CCc1ccccc1	·	·	23%	0%
COC(=O)c1c(C)oc2ccc(N(C(=O)c3ccncc3)S(=O)(=O)c3c(C)cc(C)cc3C)cc12	·	-4	·	·
CCNc1ncc2nc(-c3ccc(Cl)cc3)c(=O)n(-c3ccc(OC)cc3)c2n1	-1%	·	1%	·
COc1ccc2[nH]c(=O)c(CN(C)C(=O)C3CCCCC3)cc2c1	-10%	-6	28µM*	4%
CCOC(C)(C)C	-7%	·	1%	-3%
CCOc1ccc(C(=O)Nc2cc(C)c3c(=O)oc4ccccc4c3n2)cc1	-6%	-3	13µM*	-2%
N#CCCn1c(=O)c(-c2ccc(F)cc2)nc2cnc(Oc3cccc(Cl)c3)nc21	-1%	·	8.9µM*	6%
COc1ccc2c(c1)N(C)/C(=C1/SC(=NCc3ccccc3)N(c3ccccc3)C1=O)S2	-17%[11.4 µM]	-7[1.84 µM]	-2%[38.3 µM]	0%
CCNc1ncc2nc(-c3ccc(F)cc3)c(=O)n(CCC#N)c2n1	-1%	·	10µM*	-6%
O=C(CSC1=NS(=O)(=O)c2ccccc21)Nc1ccccc1	13µM*	0	8%[38.3 µM]	3%
O=C(C1=C(O)C(=O)N(CCc2ccccc2)C1c1ccncc1)c1cc2ccccc2o1 (centres undefined)	·	·	4.5µM*	·
CC1CCN(CC[C@@H]2CCCN2S(=O)(=O)c2cccc(O)c2)CC1	6%	12	·	-6%
O=[N+]([O-])c1ccc(N2N=C(c3ccco3)CC2c2ccccc2)cc1 (centres undefined)	13µM*	10	21%[38.3 µM]	-9%
COc1ccc(-n2nc3cc(C)c(N)c(Br)c3n2)cc1	10µM*	-4	-15%[38.3 µM]	25µM*
O=c1cc(-c2cccc(F)c2)[nH]c2cc(Cl)ccc12	-4%[0.0915 µM]	·	?	-1%[0.00818 µM]
SMILES	15-hLO-2 inh	IMPase inh	IMPase Li cell	ALOX12 inhib
O=c1c2oc3ccccc3c2[nH]c(=S)n1-c1ccc(F)cc1	·	·	11µM*	·
Cn1cccc1/C=N/n1c(-c2ccc(C(C)(C)C)cc2)n[nH]c1=S	10µM*	0	4%[38.3 µM]	?
CCOC(=O)Cc1csc(NC(=O)c2sc3nc4cc(C)ccc4cc3c2N)n1	·	-5	-14%	-12%
C=CC(C)n1c(Br)nc2c1c(=O)[nH]c(=O)n2C (centres undefined)	-2%	-4	-17%[38.3 µM]	-1%
Nc1nc(Cl)nc2ccc(Br)cc12	·	·	-19%	-4%
Nc1nc(SC/C=C\c2ccccc2)c2[nH]cnc2n1	-3%[11.4 µM]	·	13%	1%[11.4 µM]
Cc1ccc(C(=O)C2=C(O)C(=O)N(Cc3ccccc3)C2c2cccnc2)o1 (centres undefined)	-1%	?	10µM*	-7%
CN(C)c1ncc2nc(-c3ccc(F)cc3)c(=O)n(CCc3ccccc3)c2n1	-5%	·	10µM*	·
OC[C@@H]1O[C@H](O)[C@@H](Cl)[C@H](O)[C@@H]1O	4%	6	·	-4%
CN(C)c1ncc2nc(-c3cccs3)c(=O)n(C[C@H]3CCCO3)c2n1	2%	·	8%	·
COc1ccc(C(=O)Nc2cccc(C)c2)cc1S(=O)(=O)N1CCOCC1	-2%	-4	35%[38.3 µM]	-4%
COC(=O)c1cc(NC(=O)c2c(Cl)nc3sccn23)cc(C(=O)OC)c1	-6%	2	11µM*	-2%
